Our source for the Percent Effect values is ChEMBL document CHEMBL3988442, “University of Dundee, Small-Polar-MMV Screening Library” (2021).

For some assays here: Measured potencies and affinities stand elsewhere.

What all share (set-up): scale not given: direction of the effect not stated beside the values
The target in assay [1] is Protein translocase subunit SecA (Escherichia coli (strain K12)) (UniProt P10408). Description: Assay to Identify E. coli SecA ATPase Inhibitors. It is filed as functional. As to conditions: 30 µM.
Sequence of Protein translocase subunit SecA (Escherichia coli (strain K12)) (P10408 whole entry): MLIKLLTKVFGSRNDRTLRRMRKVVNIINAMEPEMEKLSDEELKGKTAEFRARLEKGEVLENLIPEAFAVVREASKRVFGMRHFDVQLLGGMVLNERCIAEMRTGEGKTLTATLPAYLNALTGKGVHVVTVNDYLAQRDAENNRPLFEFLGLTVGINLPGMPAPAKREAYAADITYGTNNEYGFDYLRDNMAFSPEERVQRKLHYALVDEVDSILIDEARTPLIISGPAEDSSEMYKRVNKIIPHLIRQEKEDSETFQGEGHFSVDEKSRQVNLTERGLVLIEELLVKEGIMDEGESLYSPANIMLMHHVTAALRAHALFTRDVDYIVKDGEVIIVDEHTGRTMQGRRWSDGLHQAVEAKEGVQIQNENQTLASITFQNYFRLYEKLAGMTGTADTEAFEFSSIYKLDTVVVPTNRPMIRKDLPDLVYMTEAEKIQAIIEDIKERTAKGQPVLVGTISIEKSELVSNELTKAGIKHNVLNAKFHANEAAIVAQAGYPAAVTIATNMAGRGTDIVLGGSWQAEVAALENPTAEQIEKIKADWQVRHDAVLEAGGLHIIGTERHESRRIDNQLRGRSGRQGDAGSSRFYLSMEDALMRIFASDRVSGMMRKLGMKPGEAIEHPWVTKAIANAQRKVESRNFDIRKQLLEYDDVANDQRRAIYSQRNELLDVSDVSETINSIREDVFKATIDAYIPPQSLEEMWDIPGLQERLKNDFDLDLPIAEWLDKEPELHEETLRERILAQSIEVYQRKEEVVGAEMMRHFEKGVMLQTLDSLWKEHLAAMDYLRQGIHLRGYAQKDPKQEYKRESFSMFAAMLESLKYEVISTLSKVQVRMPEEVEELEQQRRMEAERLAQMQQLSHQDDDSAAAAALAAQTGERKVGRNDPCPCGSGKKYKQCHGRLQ
The target of assay [2] is T1, Ubiquitin-activating enzyme e1, putative (Leishmania donovani (strain BPK282A1)) (UniProt E9BSI1).
T1 sequence (whole entry): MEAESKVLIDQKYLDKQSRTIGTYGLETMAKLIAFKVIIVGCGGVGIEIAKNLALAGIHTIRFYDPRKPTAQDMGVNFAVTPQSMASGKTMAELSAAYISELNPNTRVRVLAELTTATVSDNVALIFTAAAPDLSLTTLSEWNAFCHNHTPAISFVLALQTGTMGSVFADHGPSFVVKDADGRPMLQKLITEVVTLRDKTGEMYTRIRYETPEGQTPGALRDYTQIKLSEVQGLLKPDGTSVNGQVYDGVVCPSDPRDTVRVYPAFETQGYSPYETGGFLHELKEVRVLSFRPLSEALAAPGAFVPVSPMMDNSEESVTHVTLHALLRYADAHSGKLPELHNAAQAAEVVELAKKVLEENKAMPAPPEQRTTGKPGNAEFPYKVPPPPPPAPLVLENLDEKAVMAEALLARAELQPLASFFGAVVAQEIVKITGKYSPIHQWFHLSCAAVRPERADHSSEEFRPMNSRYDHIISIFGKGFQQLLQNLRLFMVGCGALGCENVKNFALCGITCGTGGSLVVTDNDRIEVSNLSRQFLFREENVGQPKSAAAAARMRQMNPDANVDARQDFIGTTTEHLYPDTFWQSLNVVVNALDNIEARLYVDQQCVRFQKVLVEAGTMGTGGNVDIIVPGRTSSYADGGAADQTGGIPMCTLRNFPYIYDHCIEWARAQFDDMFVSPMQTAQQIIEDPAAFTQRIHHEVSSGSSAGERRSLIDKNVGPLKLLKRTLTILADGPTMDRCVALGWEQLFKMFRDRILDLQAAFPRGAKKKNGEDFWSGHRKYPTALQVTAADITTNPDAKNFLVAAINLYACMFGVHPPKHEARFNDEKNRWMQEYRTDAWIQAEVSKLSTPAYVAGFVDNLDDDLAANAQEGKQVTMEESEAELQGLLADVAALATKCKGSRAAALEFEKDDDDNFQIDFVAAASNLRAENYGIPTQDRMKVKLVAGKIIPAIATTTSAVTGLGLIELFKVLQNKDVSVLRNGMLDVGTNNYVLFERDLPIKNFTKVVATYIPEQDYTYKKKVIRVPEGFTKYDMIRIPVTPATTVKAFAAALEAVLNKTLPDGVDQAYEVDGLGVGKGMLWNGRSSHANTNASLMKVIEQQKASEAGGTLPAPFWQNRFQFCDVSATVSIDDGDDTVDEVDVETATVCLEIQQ
Description: Leishmania donovani Ubiquitin Activating Enzyme (LdE1). The assay is classed as functional. Conditions: 30 µM.

Assay [3] has as its target AMP-activated protein kinase, AMPK (Homo sapiens) (UniProt P54646+O43741+P54619+Q9UGJ0+Q9Y478+Q13131+Q9UGI9). Description: AMP-dependent Kinase enzyme assay. An in vitro enzyme assay that detects ADP turnover that is directly proportional to AMPK activity. This uses naive AMPK that is activated during the assay with MK-8722. Conditions: 30 µM. It is filed as functional.

The target of assay [4] is Sialic acid-binding Ig-like lectin 9 (Homo sapiens) (UniProt Q9Y336). Description: Hs-Siglec9 ALPHAscreen SOP 20170721. As to conditions: 10 µM. A general note: Alpha assays give light when donor and acceptor beads are brought close together.
Sequence of Sialic acid-binding Ig-like lectin 9 (Homo sapiens) (Q9Y336 whole entry): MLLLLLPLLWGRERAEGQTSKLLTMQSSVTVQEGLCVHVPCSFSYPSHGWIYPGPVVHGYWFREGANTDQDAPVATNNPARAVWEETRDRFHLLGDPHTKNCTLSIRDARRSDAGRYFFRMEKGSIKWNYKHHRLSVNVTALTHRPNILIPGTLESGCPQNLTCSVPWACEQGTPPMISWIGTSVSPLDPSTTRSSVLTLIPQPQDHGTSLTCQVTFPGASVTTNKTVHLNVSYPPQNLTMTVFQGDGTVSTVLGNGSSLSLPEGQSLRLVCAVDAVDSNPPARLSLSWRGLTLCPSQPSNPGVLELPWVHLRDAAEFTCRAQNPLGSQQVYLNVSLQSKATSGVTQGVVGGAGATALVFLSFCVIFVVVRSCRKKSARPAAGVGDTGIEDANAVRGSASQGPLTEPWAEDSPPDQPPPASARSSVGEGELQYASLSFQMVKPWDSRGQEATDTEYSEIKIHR
Assay [5] has as its system Trypanosoma cruzi. Description: Trypanosoma cruzi phosphomannomutase and mannose-1-phosphate guanylyltransferase assay. Conditions: 10 µM. The assay is classed as functional.
The target in assay [6] is T2, Arginase-2, mitochondrial (Homo sapiens) (UniProt P78540).
T2 sequence (whole entry): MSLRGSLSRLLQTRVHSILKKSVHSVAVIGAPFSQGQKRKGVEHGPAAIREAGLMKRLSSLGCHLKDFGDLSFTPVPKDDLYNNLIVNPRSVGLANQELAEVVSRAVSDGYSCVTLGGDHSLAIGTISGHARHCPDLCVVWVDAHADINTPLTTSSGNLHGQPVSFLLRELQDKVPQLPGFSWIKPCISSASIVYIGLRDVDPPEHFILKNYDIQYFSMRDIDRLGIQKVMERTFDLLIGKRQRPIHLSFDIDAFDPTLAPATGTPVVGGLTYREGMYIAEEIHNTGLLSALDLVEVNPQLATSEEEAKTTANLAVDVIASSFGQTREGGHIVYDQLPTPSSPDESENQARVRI
Description: in vitro enzyme assay to detect the production of urea directly proportional to the activity of Arginase II. Also: in the data most compounds retested in dose-response had high values. Conditions: 33.3 µM. The assay is classed as functional.

Assay [7] has as its target T3, Proteasome subunit beta (Trypanosoma cruzi) (UniProt O96673).
T3 sequence (whole entry): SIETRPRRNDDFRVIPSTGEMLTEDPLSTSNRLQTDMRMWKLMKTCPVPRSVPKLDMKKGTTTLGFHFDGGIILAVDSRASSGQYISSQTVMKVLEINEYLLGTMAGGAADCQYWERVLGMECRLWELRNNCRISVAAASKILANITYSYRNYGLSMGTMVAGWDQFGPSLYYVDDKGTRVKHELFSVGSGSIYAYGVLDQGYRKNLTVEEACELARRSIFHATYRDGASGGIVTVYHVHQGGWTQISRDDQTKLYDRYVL
Description: Trypanosoma cruzi proteasome chymotrypsin-like activity (TcProtChymo) assay. Also: in the data most compounds retested in dose-response had high values. It is filed as functional. As to conditions: 9.37 µM.

The species entered for assay [8] is Homo sapiens. Description: To identify inhibition of the IFN signalling (Jak-Stat) pathway via expression of an eGFP reporter gene under the control of an IFN-stimulated response element (ISRE) containing MxA promoter. The assay is classed as functional. Conditions: 30 µM. (In a reporter assay the amount or activity of a reporter protein is the signal.)
Assay [9] concerns the target T4, Tyrosyl-tRNA synthetase, putative (Trypanosoma cruzi (strain CL Brener)) (UniProt Q4DSP6).
T4 sequence (whole entry): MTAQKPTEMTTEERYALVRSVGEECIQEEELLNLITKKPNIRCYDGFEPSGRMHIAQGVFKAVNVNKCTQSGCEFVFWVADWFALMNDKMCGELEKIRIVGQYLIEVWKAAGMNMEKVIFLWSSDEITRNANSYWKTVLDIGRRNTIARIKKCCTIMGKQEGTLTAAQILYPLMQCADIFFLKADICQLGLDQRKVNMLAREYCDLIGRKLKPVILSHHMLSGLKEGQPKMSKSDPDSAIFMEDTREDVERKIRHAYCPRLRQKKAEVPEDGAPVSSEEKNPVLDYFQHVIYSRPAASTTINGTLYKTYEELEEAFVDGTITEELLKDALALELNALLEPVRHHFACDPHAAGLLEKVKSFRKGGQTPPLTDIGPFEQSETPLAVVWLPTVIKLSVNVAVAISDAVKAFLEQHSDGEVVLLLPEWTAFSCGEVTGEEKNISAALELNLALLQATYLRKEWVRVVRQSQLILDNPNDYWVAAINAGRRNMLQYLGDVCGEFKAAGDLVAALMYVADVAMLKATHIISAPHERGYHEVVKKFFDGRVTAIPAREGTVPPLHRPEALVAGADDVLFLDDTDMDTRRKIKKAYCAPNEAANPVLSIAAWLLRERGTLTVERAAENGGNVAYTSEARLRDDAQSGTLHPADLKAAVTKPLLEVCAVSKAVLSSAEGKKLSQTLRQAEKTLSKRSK
Description: Trypanosoma cruzi tyrosyl tRNA synthetase (TcYRS) _High Tyrosine SOP. Also: in the data most compounds retested in dose-response had high values. It is filed as functional. As to conditions: 30 µM.

For assay [10], the target named is T4, Tyrosyl-tRNA synthetase, putative (Trypanosoma cruzi (strain CL Brener)). Description: Trypanosoma cruzi tyrosyl tRNA synthetase (TcYRS) SOP. It is filed as functional. Conditions: 30 µM.
Assay [11] addresses Chromo domain-containing protein 1 (Saccharomyces cerevisiae (strain ATCC 204508 / S288c) (Baker's yeast)) (UniProt P32657). Description: ScCHD-1 Enzyme Inhibition Assay. Also: in the data most compounds retested in dose-response had high values. It is filed as functional. As to conditions: 30 µM.

Sequence of Chromo domain-containing protein 1 (Saccharomyces cerevisiae (strain ATCC 204508 / S288c) (Baker's yeast)) (P32657 whole entry, the tested form may be a part): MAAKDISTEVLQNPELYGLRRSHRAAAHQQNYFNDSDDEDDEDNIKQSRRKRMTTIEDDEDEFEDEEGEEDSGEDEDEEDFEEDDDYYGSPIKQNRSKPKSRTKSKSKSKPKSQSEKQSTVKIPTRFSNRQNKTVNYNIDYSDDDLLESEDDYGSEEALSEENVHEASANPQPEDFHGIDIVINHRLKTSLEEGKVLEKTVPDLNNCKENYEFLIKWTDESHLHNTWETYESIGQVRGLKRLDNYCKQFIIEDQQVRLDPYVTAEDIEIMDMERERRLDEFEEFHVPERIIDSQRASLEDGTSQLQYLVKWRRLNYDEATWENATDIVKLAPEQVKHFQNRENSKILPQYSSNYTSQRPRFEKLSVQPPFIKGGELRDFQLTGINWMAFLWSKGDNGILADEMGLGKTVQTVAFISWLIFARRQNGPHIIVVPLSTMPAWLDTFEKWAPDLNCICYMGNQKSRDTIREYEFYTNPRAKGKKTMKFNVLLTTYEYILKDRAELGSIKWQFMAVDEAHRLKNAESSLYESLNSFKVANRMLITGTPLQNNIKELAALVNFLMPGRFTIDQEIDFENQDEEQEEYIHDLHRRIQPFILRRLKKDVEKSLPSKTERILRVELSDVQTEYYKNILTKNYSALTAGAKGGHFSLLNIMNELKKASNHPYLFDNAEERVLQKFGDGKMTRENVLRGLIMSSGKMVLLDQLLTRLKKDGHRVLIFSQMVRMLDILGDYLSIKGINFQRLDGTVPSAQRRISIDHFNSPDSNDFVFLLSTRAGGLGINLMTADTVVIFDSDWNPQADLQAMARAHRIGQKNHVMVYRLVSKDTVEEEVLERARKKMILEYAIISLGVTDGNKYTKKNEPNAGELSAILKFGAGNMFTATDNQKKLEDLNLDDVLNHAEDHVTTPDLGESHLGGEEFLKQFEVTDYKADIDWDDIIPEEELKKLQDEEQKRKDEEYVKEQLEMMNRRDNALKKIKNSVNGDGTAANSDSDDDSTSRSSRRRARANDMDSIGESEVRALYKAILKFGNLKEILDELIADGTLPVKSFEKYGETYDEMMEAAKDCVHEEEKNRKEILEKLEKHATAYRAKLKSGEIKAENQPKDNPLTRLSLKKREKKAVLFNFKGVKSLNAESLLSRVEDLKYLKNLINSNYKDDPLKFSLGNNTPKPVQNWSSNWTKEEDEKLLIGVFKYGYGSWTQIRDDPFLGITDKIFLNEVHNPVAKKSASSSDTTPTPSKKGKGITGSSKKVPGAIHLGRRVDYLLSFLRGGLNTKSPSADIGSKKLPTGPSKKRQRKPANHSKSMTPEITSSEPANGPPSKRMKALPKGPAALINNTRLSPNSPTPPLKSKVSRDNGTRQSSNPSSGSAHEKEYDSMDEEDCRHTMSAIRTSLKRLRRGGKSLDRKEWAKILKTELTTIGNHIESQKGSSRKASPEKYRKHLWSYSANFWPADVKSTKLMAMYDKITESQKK

In the case of `CCOc1ncccc1CNC(=O)N1CCCC1c1ccncc1` (stereo not given), the Percent Effect in assay [1] is -1.89%; in assay [2], 5.33%; in assay [3] it was -2.16%; in [4], 2.11%; in [5], -7.3%; in assay [6], 4.17%. Besides, the Percent Effect was 8.37% in [7]; 12.2% in assay [8]; 4.92% in assay [9]; 13.6% in assay [10]; -7.62% in [11].

Turning to `CCc1c(C)nc2cc(C3CCN(Cc4ccccc4F)C3)nn2c1O` (stereo not given), the Percent Effect in [1] was 0.76%; in [2], -14.9%; in assay [3], -7.43%; in [4], -10.9%; in assay [5], -2.77%; in assay [6] it was 2.09%. The Percent Effect in [7] was 20.9%; in assay [8], 17%; in assay [9] it was 4.3%; in assay [10], 9.09%; in assay [11], -7.83%.

With `CN(C)C(C(=O)N1CCC(N2CCSCC2)CC1)c1ccccc1F` (stereo not given), the Percent Effect is -0.819% in assay [1]; 12.5% in [2]; -3.64% in [3]; 4.95% in [4]; 1.46% in assay [5]; 22.5% in assay [6]. The Percent Effect was 20.7% in [7]; -4.19% in [8]; 10.5% in assay [9]; 20.5% in assay [10]; -1.59% in assay [11].

In the case of `CC(O)CN1CCC(CNCc2cccc(Br)c2)CC1` (stereo not given), the Percent Effect in assay [1] was -6.33%; in assay [2], 5.41%; in assay [3] it was -21.1%; in [4], 11.5%; in assay [5], -4.25%; in assay [6], -5.61%. Further, the Percent Effect in [7] was -0.721%; in assay [8], 11.2%; in assay [9], 2.46%; in assay [10], -1.24%; in assay [11], 4.26%.

`Cc1cc(C)nc(NC(=O)C(C)Oc2ccc3c(c2)OCO3)n1` (stereo not given): the Percent Effect was -1.24% in assay [1]; 5.2% in assay [2]; -2.31% in assay [3]; 4.95% in assay [4]; 5.21% in assay [5]; 0% in assay [6]. Further, the Percent Effect in assay [7] is 19.6%; in assay [8], 5.23%; in assay [9], 8.6%; in assay [10] it was 18.5%; in assay [11] it was -2.76%.

On to `CC(=O)N1CCN(C(=O)CCCc2nc(C(C)C)no2)CC1`, for which the Percent Effect in [1] was -1.74%; in [2] it was 15.2%; in assay [3], 2.62%; in [4], -11.8%; in [5] it was -10.1%; in assay [6] it was 4.56%. Further, the Percent Effect was 8.44% in [7]; 37.4% in assay [8]; -0.493% in assay [9]; -1.27% in assay [10]; -5.47% in assay [11].

As for `CN(C)CCO[C@H]1CN(Cc2cccc(C#N)c2)[C@@H]2COC[C@H]12`, the Percent Effect is -3.05% in assay [1]; 5.33% in assay [2]; 0.409% in assay [3]; 2.27% in assay [4]; 2.32% in assay [5]; -44.6% in [6]. The Percent Effect in assay [7] was 9.91%; in assay [8] it was -12.1%; in assay [9], 6.25%; in assay [10], 17.5%; in assay [11] it was -5.99%.

Take `Cc1cnn(CC2CN(Cc3nc(N)c4ccccc4n3)CCO2)c1` (stereo not given): the Percent Effect was -2.67% in [1]; 13% in assay [2]; -1.66% in assay [3]; -10% in [4]; -5.78% in assay [5]; -1.47% in assay [6]. The Percent Effect in [7] was 19.3%; in assay [8], 10.5%; in assay [9], 4.76%; in assay [10], 11.8%; in assay [11], -20.4%.

`O=c1c2cnc(N3CCCCC3)nc2ccn1-c1ccccc1`: the Percent Effect in assay [1] was -4.04%; in [2], 9.33%; in [3], -3.82%; in assay [4] it was -5.64%; in assay [5] it was 4.71%; in assay [6], -7.22%. Besides, the Percent Effect in assay [7] is 15%; in assay [8] it was 8.11%; in assay [9] it was 2.12%; in [10], 10.3%; in [11] it was -8.21%.

On to `CC(C)NC(=O)C1CN(C(=O)c2ccc(F)cc2)CC12CCOCC2` (stereo not given), for which the Percent Effect in assay [1] was -0.326%; in [2], 6.67%; in assay [3] it was 1.28%; in assay [4], -10.8%; in [5] it was -11.8%; in assay [6], -7.22%. Besides, the Percent Effect in assay [7] was 17.4%; in [8], -8.73%; in assay [9], 1.06%; in [10], 2.56%; in assay [11] it was -10.5%.
